# Assay outcomes (PubChem BioAssay)
# A selection: hits, their analogues and other compounds. The true share with any hit is near 1.8%.
# GLP1R inv ag – inverse agonists of human GLP-1 receptor; P43220; HEK293 GLP-1R CRE-luciferase, luminescence, 24 h; GLP-1R form is constitutively active; Potency, µM (doses to about 38.3 µM), inactives show top-dose activity change, negative = inhibition, usual class: inhibitors; 1.6% of 410,000 active; further: potency means the concentration at half of the fitted maximal effect; on the % scale 0 is the no-effect control and ±100 the full control effect; nearly all actives have a fitted effect of over 55% in size
# Target sequence (P43220 whole entry, looked up): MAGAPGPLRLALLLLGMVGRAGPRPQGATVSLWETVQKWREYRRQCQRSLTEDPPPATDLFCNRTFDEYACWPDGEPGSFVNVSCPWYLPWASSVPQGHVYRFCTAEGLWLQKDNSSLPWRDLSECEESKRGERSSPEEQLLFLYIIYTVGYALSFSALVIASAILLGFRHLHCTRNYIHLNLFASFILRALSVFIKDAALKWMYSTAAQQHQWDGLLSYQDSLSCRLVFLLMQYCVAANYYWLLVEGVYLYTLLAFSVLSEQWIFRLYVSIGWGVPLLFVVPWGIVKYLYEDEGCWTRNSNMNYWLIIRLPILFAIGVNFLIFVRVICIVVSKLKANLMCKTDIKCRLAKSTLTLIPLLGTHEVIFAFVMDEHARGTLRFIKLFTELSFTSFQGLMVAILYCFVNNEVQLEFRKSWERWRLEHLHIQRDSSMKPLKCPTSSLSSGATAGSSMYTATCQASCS
#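 qHTS in 1536-well format: reporter HEK293 cells expressing constitutive GLP-1R activity in DMEM + 10% Nu serum, 24 hr with compounds at 37 deg C, luminescence read after 12 min with detection reagent.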
# TRPML1 agonist – human mucolipin-1 channel agonism; Q9GZU1; TRPML1-expressing cells, Ca2+ dye fluorescence, FDSS; activation, % (test concentration not listed); 0.12% of 410,000 active; AID 624414; in the data active means activation above about 50%; inconclusive means mostly about 30% to 49%; further: 0% is about no effect
#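 Tet-induced TRPML1-DL cells, 1,500 per well, cultured overnight, were loaded with a no-wash Ca2+ dye for 45–90 min. Calcium fluorescence was recorded on the FDSS for 110 s after compound addition, before the EC80 agonist (4 uM 54-4) was added.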
# TRPML1 blocker – blocks the human TRPML1 channel; Q9GZU1; TRPML1-inducible cells, Ca2+ dye fluorescence, FDSS; hits give low values; inhibition of EC80 agonist-evoked calcium signal; activity change, negative = inhibition, % (no concentration beside the values); 0.02% of 390,000 active; AID 624415; in the data active means activity change below about -50%; inconclusive means between about -30% and that limit;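 further: stimulus is agonist 54-4 at its EC80 concentration; on the % scale 0 is the no-effect control and ±100 the full control effect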
#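 Calcium fluorescence in TRPML1-DL cells induced overnight with Tet: a 110 s read after compound pin addition, then a 110 s antagonist read after challenge with 54-4 at 4 uM final (EC80).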
# HEK293 tox – cytotoxicity counter-screen for GLP-1 receptor inverse agonists; HEK293 cAMP-luciferase reporter cells, luminescence, 24 h; Potency, µM (series often up to 38.3 µM), for the others: top-dose activity change, negative = inhibition, usual class: inhibitors; 0.13% of 410,000 active;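 further: loss of luciferase light is scored as toxicity; potency means the concentration at half of the fitted maximal effect; on the % scale 0 is the no-effect control and ±100 the full control effect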
#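 Cells in DMEM/10% Nu serum/1% pen-strep, 1536-well format. Pre-incubated 12 h, dosed with 23 nL compound, incubated a further 24 h. Luciferase detection, 12 min at room temp, luminescence.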
# GLP1R ag – GLP-1 receptor (human) agonism; P43220; HEK293 GLP-1R CRE-luciferase, luminescence, 4-6 h; cells express a hypersensitive GLP-1R form; Potency, µM (series often up to 45.6 µM), for inactives: at the top dose activation, actives largely listed as activators; 0.007% of 380,000 active; AID 624172; further: potency means the concentration at half of the fitted maximal effect; % of control where 0% means no effect
# * hit, by the source's call; i = inactive; ? = inconclusive; nt = not tested or not shown. Unless noted, the call rests on the fitted dose curve; in most records, active means well fitted curve in the direction sought with a large enough effect; inconclusive means small, poorly fitted or top-dose-only effect, or another doubt; inactive means no such curve, though single readings can be large; an effect the other way counts as inactive or inconclusive.
SMILES,GLP1R inv ag,TRPML1 agonist,TRPML1 blocker,HEK293 tox,GLP1R ag
COc1cccc(C(=O)Nc2nc(-c3nnn(-c4cc(C)ccc4C)c3C)ns2)c1,-12%,14,-13,4%,nt
O=C(NC1CCCC1)c1cccc(NC(=O)c2ccco2)c1,-4%,60*,-22,-8%,14%
C=CCN1C(=O)C(Cc2ccc(C)cc2)S/C1=N/N=C/c1ccco1 (configuration not stated),?,0,1,-7%,10%
COc1ccccc1NC(=S)NCCSc1ccc(C)cc1,11µM*,1,-7,?,1%
CCOC(=O)C1CCCN(C(=O)Cn2ncc3c(C)n(Cc4ccccc4Cl)c(C)c3c2=O)C1 (configuration not stated),-2%,0,-18,14%,nt
C[C@]12C=CC(=O)N[C@@H]1CC[C@@H]1C2CC[C@]2(C)C(C(=O)Nc3cc(C(F)(F)F)ccc3C(F)(F)F)CC[C@@H]12 (some centres not stated),nt,nt,nt,nt,2%
Cc1c(C(=O)Nc2ccc3nc(N4CCOCC4)sc3c2)oc2ccccc12,?,55*,-17,1%,-5%
Cc1cc(N2CCOCC2)nc2ccc(NC(=O)CCC(=O)N3CCN(c4cccc(C(F)(F)F)c4)CC3)cc12,10µM*,4,35,-18%,-2%
CCCc1cc(C(=O)N2CCCC(Cc3cccc(Cl)c3)(C(=O)OCC)C2)n(C)n1 (configuration not stated),11µM*,1,6,-10%,6%
O=C(NCC(=O)N1CCN(c2ccccc2)CC1)c1ccc(Cl)cc1,-7%,0,-54*,-4%,7%
S=C(CSc1ccccc1)Nc1cccc2ccccc12,6.3µM*,0,0,?,-1%
CCCCN1CC(COCc2ccccc2)Oc2ccccc2S1(=O)=O (configuration not stated),11µM*,1,53,15%,8%
O=C(CN1C(=O)NC(c2ccccc2)(c2ccccc2)C1=O)N1CCN(c2ccc(F)cc2)CC1,7.9µM*,0,7,?,0%
Cc1ccc(NC(=O)COc2cccc(C)c2C)cc1S(=O)(=O)N1CCCCCC1,?,1,22,-13%,15%
CCc1ccc(NC(=O)CN(C)S(=O)(=O)c2ccc3c(c2)c(=O)n(C)c(=O)n3C)cc1,1%,0,5,-2%,1%
CC(C)(C)c1ccc(C(=O)CCC(=O)NCc2ccccc2)cc1,7.9µM*,1,9,-20%,15%
O=C(Nc1cccc(S(=O)(=O)N2CCCCCC2)c1)c1ccc2ccccc2n1,?,1,34,6%,8%
O/N=C/c1ccc(OCc2ccccc2)c(Br)c1,6%,2,46,2%,22%
Cc1ccc(Cn2ncc3c(N4CCOCC4)ncnc32)cc1,106%,0,0,-8%,7%
CCOC(=O)N1CCC(NC(=O)c2ccc3c(c2)N=C(C)c2c(C)ccc(C)c2S3)CC1,?,3,18,?,11%
Cc1cccc(C(C)C)c1-n1nnnc1-c1ccccc1,?,0,21,29%,4%
Cc1cc(N2CCC(C)CC2)nc(SCC(=O)c2ccccc2)n1,3.2µM*,4,59,1%,1%
CN=C(NC)NCc1ccccc1,nt,nt,nt,nt,0%
CCC(c1nnnn1CCc1ccccc1)N(Cc1ccco1)Cc1cc2cc(C)cc(C)c2[nH]c1=O (configuration not stated),?,1,12,-13%,-1%
CN(CC(=O)NCCc1ccc(F)cc1)Cc1ccc(Br)cc1,10µM*,0,-6,5%,21%
Cc1cccc(C)c1OCc1nc2ccccc2c(=O)n1/N=C/c1c[nH]c2ccccc12,2.8µM*,0,-8,-23%,0%
COc1cccc(N2CCN(C(=O)c3cnc4c(-c5ccc(F)cc5)c(C)nn4c3C)CC2)c1,?,1,1,2%,nt
Cc1cccc(NC(=O)CN2C(=O)CCc3ccccc32)c1C,-16%,-1,-5,0%,nt
Cc1cc(C)nc(NCc2ccc(Cl)cc2)n1,?,2,24,4%,14%
